According to paper PMC4552634, “A New Set of Chemical Starting Points with Plasmodium falciparum Transmission-Blocking Potential for Antimalarial Drug Discovery” (PLoS ONE, 2015):
About 3,200 (25%) of roughly 13,000 compounds showed an effect of 50% or more. The list shows a part of the results.

System: P. falciparum stage V gametocytes
Parameters: BacTiter-Glo ATP luminescence viability of purified stage V gametocytes in 384-well plates, per cent inhibition versus DMSO
Conditions: 48 h, 5 µM; inhibitor

In order of rising “% Inhibition” value:
1. CS(=O)(=O)CCNCc1cccc(-c2ccc3c(Nc4ccc(Oc5cccnc5)cc4)ccnc3c2)c1 [TCMDC-138488]  -52.67%
2. CS(=O)(=O)CCNCc1cccc(-c2cc3nccc(Nc4ccc(Oc5ccccc5)cc4)c3cc2Cl)c1 [TCMDC-138462]  -8.797%
3. NC(=NCCc1ccccc1Cl)c1ccc2ccccc2c1 [TCMDC-137524]  -3.713%
4. NC(=NCCc1ccc(Cl)c(Cl)c1)c1ccc2ccccc2c1 [TCMDC-137525]  0.5254%
5. O=C(NCCCCN1CCC2c3cccc(O)c3CCC21)c1ccc(-c2ccccc2)cc1 (stereo not drawn) [TCMDC-139086]  3.232%
6. Cc1ccc2c(c1)C1(CC(=O)N(CCc3scnc3C)C1=O)C(=O)N2Cc1ccccc1 (stereo not drawn) [TCMDC-136702]  3.881%
7. COC(=O)c1ccc(CC(C)NCC(O)c2cccc(C(F)(F)F)c2)c(Cl)c1 (stereo not drawn) [TCMDC-131468]  4.686%
8. COCCNCc1ncsc1-c1ccc2c(Nc3ccc(Oc4ccccc4)cc3)ccnc2c1 [TCMDC-138440]  7.654%
9. COCCNCc1cccc(-c2cc3nccc(Nc4ccc(Oc5ccccc5)cc4)c3cc2Cl)c1 [TCMDC-138461]  14.84%
10. O=S(=O)(Nc1ccc2nccc(N3CCNCC3)c2c1)c1ccc2c(Cl)cccc2c1 [TCMDC-139383]  15.64%
11. Cc1cc(-c2ccc(CN3Cc4ccccc4C3)cc2)ccc1S(=O)(=O)NCCN1CCCC1 [TCMDC-132293]  17.83%
12. Cc1sc2ccc(Cl)cc2c1S(=O)(=O)Nc1ccc2nccc(N3CC(C)NC(C)C3)c2c1 (stereo not drawn) [TCMDC-139550]  20.27%
13. CS(=O)(=O)CCNCc1cccc(-c2ccc3c(Nc4ccc(Oc5ccccc5)cc4)ccnc3c2)c1 [TCMDC-138477]  27.24%
14. O=C(Nc1ccnc(-c2cccnc2)n1)c1cc(C(F)(F)F)cc(C(F)(F)F)c1 [TCMDC-124516]  40.18%
15. COCCNCc1cccc(-c2ccc3nccc(Nc4cc(O)ccc4C)c3c2)c1 [TCMDC-138480]  40.94%
16. COc1ccc(C2CC(=O)C3=C(C2)NC(C)=C(C(=O)OC(C)C)C3c2cccc(O)c2)cc1OC (stereo not drawn) [TCMDC-125636]  49.05%
17. Cc1sc2cc(Cl)cc(Cl)c2c1S(=O)(=O)Nc1ccc2nccc(N3CCNCC3)c2c1 [TCMDC-139444]  54.96%
18. Cc1cc(OCCCN=C(N)c2ccc3ccccc3c2)c(C(C)C)cc1Cl [TCMDC-137527]  57.09%
19. COCCNCc1cccc(-c2ccc3c(Nc4ccc(Oc5cccnc5)cc4)ccnc3c2)c1 [TCMDC-138487]  75%
20. COCCNCc1cccc(-c2ccc3c(Nc4ccc(Oc5ccccc5)cc4)ccnc3c2)c1 [TCMDC-138478]  82.82%
21. O=S(=O)(NCCN1CCCC1)c1ccc(-c2cccc(CNC3Cc4ccccc4C3)c2)cc1F [TCMDC-132221]  86.87%
22. Cc1cc(-c2ccc(CNC3Cc4ccccc4C3)cc2)ccc1S(=O)(=O)NCCN1CCCC1 [TCMDC-132243]  88.03%
23. CN(C)CCNCc1cccc(-c2ccc3c(Nc4ccc(Oc5ccccn5)cc4)ccnc3c2)c1 [TCMDC-138493]  98.43%
24. O=S(=O)(NCCN1CCCC1)c1ccc(-c2ccc(CNC3Cc4ccccc4C3)cc2)cc1F [TCMDC-132237]  105.2%
